# Screening data: PubChem BioAssay, several laboratories
# Sampled rows, rich in hits. Any-hit rate of the full collection: about 4.2%.
# BJeLR lethal – kills HRASV12-expressing BJeLR cells; BJeLR (HRASV12) viability, CellTiter-Glo ATP luminescence, 48 h; inhibition, % (no concentration beside the values); 0.17% of 300,000 active; AID 1554; in the data active means inhibition above about 50%
# FBA Mtb inh – Mtb fructose-bisphosphate aldolase inhibition; P9WQA3; purified M. tuberculosis FBA, fluorescence read-out; inhibition, % at 1 µM; 2.3% of 360,000 active;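 further: 0% = vehicle and 100% = reference inhibitor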
# Target sequence (P9WQA3 whole entry, looked up): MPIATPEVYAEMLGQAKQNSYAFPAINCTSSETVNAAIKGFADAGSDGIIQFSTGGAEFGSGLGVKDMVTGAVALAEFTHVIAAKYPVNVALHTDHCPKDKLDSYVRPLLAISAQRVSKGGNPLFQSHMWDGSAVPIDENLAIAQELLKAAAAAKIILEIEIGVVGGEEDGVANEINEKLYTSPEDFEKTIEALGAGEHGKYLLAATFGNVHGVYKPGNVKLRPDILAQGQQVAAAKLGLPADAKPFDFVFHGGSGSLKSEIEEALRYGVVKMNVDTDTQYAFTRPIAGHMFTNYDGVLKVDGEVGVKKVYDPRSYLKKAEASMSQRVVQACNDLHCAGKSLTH
# PrPC surface inh – inhibitors of human cell surface prion protein PrPC | P04156 | TR-FRET read-out | inhibition, % at 13.8 µM | 0.43% of 370,000 active | AID 720596; in the data active means inhibition above about 24%; further: 0% = median of the test wells and 100% = reference compound wells
# RecA splice inh – inhibitors of M. tuberculosis RecA intein splicing | 0.75% of 290,000 active | inhibition, % (no concentration beside the values) | cell-free RecA intein splicing, fluorescence | AID 2221 | P9WHJ3; in the data active means inhibition above about 30%;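 further: 0% = vehicle wells and 100% = reference inhibitor control wells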
# GDH-TPI counter-1 – inhibits GDH-TPI coupling enzymes, artifact for Mtb FBA screen. GDH-TPI coupled enzyme counterscreen, NADH absorbance. inhibition, % at 4.8 µM. 1.2% of 360,000 active. AID 588335; in the data active means inhibition above about 30%;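 further: 0% = DMSO wells and 100% = wells lacking the enzyme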
# Mtb FBA confirm – Mtb FBA inhibition, confirmed | purified M. tuberculosis FBA, fluorescence read-out | inhibition, % at 1 µM | shares compounds with FBA Mtb inh | 78% of 5,600 active | AID 651616;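 further: 0% = vehicle wells and 100% = reference inhibitor wells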
# GDH-TPI counter-2 – inhibits GDH-TPI coupling enzymes, flagging Mtb FBA hits; shares compounds with FBA Mtb inh; 81% of 5,600 active; inhibition, % at 1 µM; GDH-TPI coupled enzyme counterscreen, fluorescence; in the data active means inhibition above about 10%
# Numbers without * were called inactive; . = no result shown; + = active, no number. Unless noted, no stated cut-off is given here; in the data, active means inhibition above about 27%; inactive means the rest.
SMILES,BJeLR lethal,FBA Mtb inh,PrPC surface inh,RecA splice inh,GDH-TPI counter-1,Mtb FBA confirm,GDH-TPI counter-2
CC(=O)c1sc(NC(=O)c2ccco2)nc1-c1ccccc1,-10,-6,.,0,16,.,.
CC(=O)C(C)Oc1ccc2c3c(c(=O)oc2c1C)CCCC3 (stereo not given),-7,61*,15,1,16,88*,70*
CC1(C)Oc2cc3oc(=O)ccc3cc2C[C@@H]1O,.,65*,-3,.,14,105*,107*
CCOC(=O)c1sc2nc(C)nc(NCc3ccccc3OC)c2c1C,6,0,6,3,5,.,.
Cc1ccc2nc(-c3ccc(NC(=O)CN4CCN(C(=O)c5ccco5)CC4)cc3)sc2c1,2,46*,2,-2,24,+,+
Cc1c(N2C(=O)CSC2c2ccccc2)c(=O)n(-c2ccccc2)n1C (stereo not given),6,2,-1,5,-6,.,.
COc1ccc2[nH]c(-c3ccc(C)cc3)cc(=O)c2c1,8,44*,.,-9,17,+,165*
CCC1C(=O)n2nc(-c3ccccc3)cc2N=C1C (stereo not given),7,40*,2,1,8,+,145*
CCOC(=O)c1[nH]c2ccc(OCC)cc2c1NC(=O)CN1CCN(c2ccccc2)CC1,1,13,-2,0,-6,.,.
CCCC(=O)N1CCC[C@]2(CC[C@@H](CCC(=O)N(CC)CC)O2)C1,.,.,-1,.,.,.,.
CCOC(=O)c1cc(-c2ccccc2)sc1NC(=O)c1ccc(OC)cc1,7,.,.,-1,.,.,.
Oc1ccccc1C1NN=C(c2ccccc2)S1 (stereo not given),0,1,-8,-1,21,.,.
O=C(CSc1nnc(COc2ccccc2)n1-c1ccccc1)Nc1ccc(S(=O)(=O)Nc2nccs2)cc1,.,.,3,.,.,.,.
CCn1cc(C2C(C(=O)Nc3cc(C)ccn3)=C(C)NC3=C2C(=O)CC(C)(C)C3)c(C)n1 (stereo not given),7,52*,-3,-20,8,104*,85*
COC(=O)C1=C(C)N(C)C(=NCc2ccccc2C(F)(F)F)NC1c1ccc(C(F)(F)F)cc1 (stereo not given),.,.,-14,.,.,.,.
COc1ccc2c(c1)[C@@H](NC(=O)c1ccncc1)[C@H](C)[C@H]2c1ccccc1,.,.,8,.,.,.,.
Cc1ncc(C(=O)O)c(C(=O)O)c1N,2,34*,-1,-8,6,19,15*
CSCCC(NC(=O)c1ccccc1)C(=O)O (stereo not given),-5,42*,-2,6,6,.,+
CC(COc1ccc(C#N)c(F)c1)CN1CCC(C(O)(c2ccccc2)c2ccccc2)CC1 (stereo not given),.,.,-8,.,.,.,.
CCN(CC(=O)Nc1c(F)cccc1F)C(=O)COc1ccc2c(C)cc(=O)oc2c1,-13,30*,0,.,13,123*,109*
O=c1[nH]c(-c2ccc(O)cc2)nc2scc(-c3cccs3)c12,5,35*,4,1,20,.,+
CSc1ccc(/C=C/C(=O)OCC(=O)NC2CC2)cc1,.,46*,-4,.,25,95*,68*
O=C(Nc1cccc2ccccc12)N1CCN(c2ccccc2)CC1,.,27*,-1,.,4,115*,100*
COCCNC(=O)C1(C)Cc2c(-c3ccc4c(c3)OCO4)ccnc2O1 (stereo not given),.,96*,10,.,5,71*,51*
COc1ccc2cc(C(=O)C3CCCN(Cc4ccccn4)C3)ccc2c1 (stereo not given),0,41*,-3,0,6,+,+
SMILES,BJeLR lethal,FBA Mtb inh,PrPC surface inh,RecA splice inh,GDH-TPI counter-1,Mtb FBA confirm,GDH-TPI counter-2
C=CCn1c(SCC(=O)Nc2ccc(-c3nc4ccc(C)cc4s3)cc2)nnc1-c1ccccc1,2,41*,-8,-1,11,+,+
COc1ccc(Cn2cc(COC(=O)N3CCCC3)nn2)cc1,.,.,2,.,.,.,.
COc1ccc(/C=N/N2CCN(c3ccccc3OC)CC2)cc1OC,5,2,-5,0,11,.,.
COc1ccc(-c2cc(=O)oc3cc(OC(=O)C4CCCCC4)c(Cl)cc23)cc1,-2,45*,-19,-192,8,46*,42*
Cc1ccc2[nH]c(=O)c3cc(C(=O)NC(C)C)sc3c2c1,6,74*,-1,-3,19,85*,68*
O=C(c1cc2c(s1)CCCC2)N1CCN(c2ccccc2)CC1,-3,34*,-4,3,-1,84*,67*
COc1ccc2oc(C(=O)OC(C)C(=O)N(C)c3ccccc3)c(C)c2c1 (stereo not given),2,31*,0,-2,8,+,+
CC(c1c[nH]c2ccccc12)c1c[nH]c2ccc(Br)cc12 (stereo not given),.,.,-5,.,.,.,.
c1ccc(Cn2ccc3ccc(-c4ccc5ccn(Cc6cccc(-c7cccs7)c6)c5c4)cc32)cc1,.,.,-4,.,.,.,.
O=C(Cc1cccs1)NC1CCCCN(Cc2cccc(Cl)c2)C1=O (stereo not given),.,.,5,.,.,.,.
O=C1c2ccccc2NC(c2ccc(F)cc2)N1Cc1ccco1 (stereo not given),3,49*,-5,2,16,85*,61*
Cc1ccc(C2=CC(c3ccc(C)cc3)n3ncnc3N2)cc1 (stereo not given),5,35*,-9,-91,13,119*,95*
CCCc1c(C)[nH]c2nc3ccccc3n2c1=O,-16,20,-3,0,5,.,.
CCCCOCCCNC(=O)C[C@H]1C[C@@]2(C(=O)OC)C(=C[C@H](C(C)C)O[C@@H]2C2CC2)N(CCc2ccc(OC)c(OC)c2)C1=O,.,.,1,.,.,.,.
Cc1c(OC(C)C(=O)N[C@H](C(=O)O)c2ccccc2)ccc2c3c(c(=O)oc12)CCCC3 (stereo not given in full),4,81*,9,-2,28,81*,59*
COC(=O)c1sc(N)c(C(=O)OC)c1COC(=O)c1c(C)noc1C,24,-2,14,3,27,.,.
CC(C)NC(=O)N[C@H]1C[C@@H]2O[C@@H](CO)CC[C@@H]2O[C@@H]1CCc1ccc(-c2ccc(F)cc2)cc1,.,.,-3,.,.,.,.
COc1cccc(-c2c3c([nH]c(=O)c2C#N)CCc2cc(OC)ccc2-3)c1,-6,.,.,-12,.,.,.
O=[N+]([O-])c1ccc2c(c1)CCCO[C@]21O[C@H](CCO)C[C@H](O)[C@H]1O,.,.,-8,.,.,.,.
O=C(/C=C/c1ccc(Cl)c(C(F)(F)F)c1)N1CCN(c2ccccn2)CC1,0,93*,5,3,5,143*,129*
C=CCN(C(=O)[C@@H](C1CC1)[C@@H](O)c1ccc2ccccc2c1)c1ccccc1,.,.,12,.,.,.,.
CCOc1ccc2[nH]c3c(NCCCOC)ncnc3c2c1,0,110*,-5,2,1,+,+
COC(=O)[C@@]12CCCN1[C@H](c1ccc(-c3ccc(OC)cc3)c(OC)c1)[C@@H]1C(=O)N(C)C(=O)[C@@H]12,.,29*,-1,.,11,+,+
CN1CCN(S(=O)(=O)c2cccc(C(=O)NCc3ccc(Cl)cc3)c2)CC1,8,64*,-4,0,-6,48*,44*
